UHRF1 MBD2 ctr: UHRF1 methyl-DNA binding inhibition; AID 687016; Q96T88; UHRF1 binding to methylated oligo, TR-FRET; hit rate 0.75% among 370,000; inhibition, % at 4.4 µM; in the data active = inhibition above about 21%;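 note: UHRF1 SRA domain binding a hemimethylated CpG hairpin DNA probe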
MBD2 DNA inh: MBD2-methylated oligo binding inhibition | TR-FRET, MBD2 binding to methylated oligonucleotide | inhibition, % at 4.4 µM | hit rate 0.31% among 370,000; in the data active = inhibition above about 13%
Target sequence (Q9UBB5 whole entry, looked up): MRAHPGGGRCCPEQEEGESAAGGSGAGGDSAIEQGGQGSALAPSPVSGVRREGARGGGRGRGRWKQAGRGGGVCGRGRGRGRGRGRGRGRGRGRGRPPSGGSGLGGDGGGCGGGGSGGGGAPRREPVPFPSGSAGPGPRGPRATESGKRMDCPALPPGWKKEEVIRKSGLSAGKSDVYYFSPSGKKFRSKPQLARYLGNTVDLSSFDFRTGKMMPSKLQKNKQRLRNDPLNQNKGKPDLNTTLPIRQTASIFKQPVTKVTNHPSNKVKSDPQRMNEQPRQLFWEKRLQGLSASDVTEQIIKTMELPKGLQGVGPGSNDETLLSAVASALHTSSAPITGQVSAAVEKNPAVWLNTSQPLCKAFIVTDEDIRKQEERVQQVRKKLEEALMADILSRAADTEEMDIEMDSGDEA
TCR-CD3 inh: blocks the human TCR-CD3 interaction. hit rate 0.37% among 360,000. TAMRA-labeled TCR probe fluorescence, biochemical. inhibition, % at 9.4 µM; in the data active = inhibition above about 19%;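 note: recombinant mutant TCR 2C K166C tagged with TAMRA read by polarization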
LEDGF integ inh: blocks HIV-1 LEDGF/p75-dependent DNA integration | TR-FRET IN-LEDGF/p75 DNA integration, Eu/Cy5 | inhibition, % at 3.7 µM | hit rate 0.64% among 370,000 | AID 743269;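 active = inhibition above the screen-wide mean plus 3 SD, cut at about 13% in these data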;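 note: signal is the Cy5 over europium emission ratio at 671 and 618 nm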
Rin1 Abl inh: human Rin1-Abl interaction inhibition; inhibition, % at 7.35 µM; TR-FRET Rin1/Abl binding, biochemical; P00519+Q13671; hit rate 0.4% among 360,000; in the data active = inhibition above about 5%, passing the limit was not always enough
Rin1 Abl conf: confirmation of inhibitors of human Rin1-Abl interaction | shares compounds with Rin1 Abl inh | inhibition, % at 7.35 µM | hit rate 49% among 1,300 | TR-FRET Rin1-Abl binding, purified proteins
GFP quencher: counter-screen for Rin1-Abl inhibitors: GFP fluorescence quenchers; inhibition, % at 6.75 µM; hit rate 8.5% among 1,300; shares compounds with Rin1 Abl inh; inhibitors/quenchers counterscreen; AID 602125;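 note: ABL1-eGFP fusion protein alone without its partner RIN1-SBP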
GFP quench DR: GFP fluorescence interference dose response. shares compounds with Rin1 Abl inh. GFP fluorescence interference/quenching counterscreen. IC50, µM. 230 tested, under 10 active. AID 602182; call rule not given here;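 note: ABL1-eGFP fusion protein alone without its RIN1 binding partner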
Of the large screens only hits and unclear results are named; the others gave an inactive call (follow-up assays come after a bar, where shown). Compounds with a hit are over-represented: about 2% of the library has one in this group of screens. Cut-off read from the data, not from the text of the source, unless noted: active = inhibition above about 6.5%; inactive = the rest.

COc1cc(F)ccc1-c1csc(C(O)c2ccc(F)c(F)c2)n1 (stereo not drawn)	none
CC(Oc1cccc(Cl)c1)C(=O)Nc1nc(-c2ccccn2)cs1 (stereo not drawn)	Rin1 Abl inh 7.1 | Rin1 Abl conf inactive | GFP quencher inactive
Cn1c(CCC(=O)Nc2ccc(N3CCOCC3)cc2)nc(=O)c2ccccc21	Rin1 Abl inh 9.6 | Rin1 Abl conf inactive | GFP quencher inactive
COc1ccc(/C=N/NC(=O)Cn2c(Cc3ccc(OC)c(OC)c3)nc3ccccc32)cc1	Rin1 Abl inh 13.8 | Rin1 Abl conf 19.4 | GFP quencher inactive | GFP quench DR inactive
Cc1ccc(Cl)cc1S(=O)(=O)N1CCC(C(=O)NC2CCN(Cc3ccccc3)CC2)CC1	Rin1 Abl inh 15.5 | Rin1 Abl conf inactive | GFP quencher inactive
CNS(=O)(=O)c1cccc(C(=O)OCC(=O)N2CCN(C(=O)c3ccco3)CC2)c1	none
CCCOc1ccc(/C=N/NC(=O)CSc2ccccn2)cc1OC	Rin1 Abl inh 16.1 | Rin1 Abl conf 21.9 | GFP quencher inactive | GFP quench DR inactive
C=C(C)Cn1c(C(C)NC(=O)CCC)nc2ccccc21 (stereo not drawn)	Rin1 Abl inh 8.6 | Rin1 Abl conf inactive | GFP quencher inactive
CC1CCCCN1S(=O)(=O)c1ccc(C(=O)Nc2nnc(C3=COCCO3)o2)cc1 (stereo not drawn)	Rin1 Abl inh 7.8 | Rin1 Abl conf inactive | GFP quencher inactive
Cc1ccc(/C=C/S(=O)(=O)NCCC(=O)NCc2ccc(F)cc2)cc1	none
COC(=O)[C@H](Cc1ccccc1)NC(=O)CC[C@H]1O[C@@H](n2ccc(=O)[nH]c2=O)[C@H](O)[C@@H]1O	none
Cc1ccc(C)c(C(C)NC(=O)c2ccc(Br)o2)c1 (stereo not drawn)	none
C1CCC(c2nn3c(-c4n[nH]c5c4CCC5)nnc3s2)CC1	Rin1 Abl inh 24.9 | Rin1 Abl conf 14.3 | GFP quencher inactive
C[C@@H]1O[C@@H](n2c3ccc(Cl)cc3c3ccc4c5cc(Cl)ccc5[nH]c4c32)[C@H](O)[C@H](O)[C@H]1O	none (no result: TCR-CD3 inh, Rin1 Abl inh)
O=C(OCc1ccccc1)N1CCC2CC1c1cc(/C=C/CCCSc3ncccn3)ccc12 (stereo not drawn)	none
Cc1nc(CN2CCCCC2)cc(=O)[nH]1	Rin1 Abl inh 9.8 | Rin1 Abl conf inactive | GFP quencher inactive
CC1CCCCN1C(=O)COC(=O)c1ccc(=O)n(Cc2ccccc2)n1 (stereo not drawn)	none
Cc1ccc(-c2nnc(N3CCN(C(=O)c4cccs4)CC3)c3ccccc23)cc1	Rin1 Abl inh 6.3 | Rin1 Abl conf inactive | GFP quencher inactive
O=C(Nc1ccc(Cl)cc1)NC1CCCC1Cc1ccco1 (stereo not drawn)	Rin1 Abl inh 8.4 (no result: UHRF1 MBD2 ctr, MBD2 DNA inh, TCR-CD3 inh, LEDGF integ inh) | Rin1 Abl conf inactive | GFP quencher inactive
CCC1CCCCN1S(=O)(=O)c1ccc(NC(=O)c2cccs2)cc1 (stereo not drawn)	Rin1 Abl inh 10.3 | Rin1 Abl conf inactive | GFP quencher inactive
O=C(CNC(=O)c1ccc(S(=O)(=O)N2CCCC2)cc1)N/N=C/c1ccccc1Cl	none
Cc1ccc(C(=O)Nc2ccc(O)cc2C(=O)O)cc1	Rin1 Abl inh 11.1 | Rin1 Abl conf 12.7 | GFP quencher inactive
Cc1ccccc1S(=O)(=O)Nc1cccnc1	none
COc1ccc(C)cc1NC(=O)c1sc2ncn(CC(=O)N3CCCCC3)c(=O)c2c1C	none
CCOC(=O)Nc1nnc(Cc2ccc(Cl)c(Cl)c2)s1	Rin1 Abl inh 9.3 | Rin1 Abl conf inactive | GFP quencher inactive
Cn1c(=O)oc2cc(S(=O)(=O)Nc3ccccc3)ccc21	none
COc1ccc(CNC(=O)CC[C@H]2O[C@@H](n3cnc4c(NC(=O)c5ccccc5)ncnc43)[C@H](O)[C@@H]2O)cc1	none
CCOC(=O)c1ccccc1NC(=O)c1cccc([N+](=O)[O-])c1	Rin1 Abl inh 9.8 | Rin1 Abl conf inactive | GFP quencher inactive
Cc1ccc(NC2CCCN(C(=O)c3cc4ncccn4n3)C2)cc1C (stereo not drawn)	Rin1 Abl inh 37.0 | Rin1 Abl conf inactive | GFP quencher inactive
Cc1cc(C)c(S(=O)(=O)NCCSCc2ccco2)c(C)c1	Rin1 Abl inh 8.5 | Rin1 Abl conf inactive | GFP quencher inactive
Cc1ccc(C(=O)Nc2ccc(O)cc2C(=O)O)cc1C	Rin1 Abl inh 26.7 | Rin1 Abl conf 15.8 | GFP quencher inactive
CC1CCCC(NC(=O)COC(=O)c2cc(S(=O)(=O)N3CCOCC3)ccc2F)C1C (stereo not drawn)	none
CCCS(=O)(=O)NC(=O)C1(C)CCCN(C(=O)COc2ccccc2)C1 (stereo not drawn)	none
O=C(Nc1ccccc1C(=O)Nc1nccs1)c1ccccc1	none
CC(=O)N1c2ccc(S(=O)(=O)N3c4ccccc4CC3C)cc2CC1C (stereo not drawn)	none
CC12CCC(=O)N1C(C(=O)Nc1nnc(SCc3ccccc3F)s1)CS2 (stereo not drawn)	Rin1 Abl inh 32.3 | Rin1 Abl conf 51.6 | GFP quencher inactive | GFP quench DR inactive
Cc1ccc(C)c(OCCn2nnc3ccccc32)c1	none
CCOC(=O)N1CCC(N2C(=O)c3ccccc3C2Nc2ccc(S(=O)(=O)N(CC)CC)cc2)CC1 (stereo not drawn)	Rin1 Abl inh 10.6 | Rin1 Abl conf 10.0 | GFP quencher inactive
CC(C)[C@H]1COCCS(=O)(=O)N1Cc1ccccc1-c1ccc(C(C)(C)C)cc1	none
Cc1cc(C(=O)COc2cccc([N+](=O)[O-])c2)c(C)n1C1CC1	none
O=C(COCc1ccncc1)N1CCN(c2ccc(F)cc2Cl)CC1	none (no result: TCR-CD3 inh, Rin1 Abl inh)
Cc1cccc(/N=C/c2ccccn2)n1	none
COc1ccc(CN(CCC(c2ccc(F)cc2)C2CCOC(C)(C)C2)C(=O)c2ccco2)cc1 (stereo not drawn)	Rin1 Abl inh 5.5 | Rin1 Abl conf 17.7 | GFP quencher inactive
O=C(/C=C/c1ccc(O)cc1)c1ccccc1	none
Cn1c(NC(=O)c2ccc(S(=O)(=O)N3CCOCC3)cc2)cc(=O)n(C)c1=O	none
CC(C)C[C@H](NC1(C(=O)NC2CCCCC2)CCN(C)CC1)C(=O)NCC(c1ccccc1)c1ccccc1	none (no result: TCR-CD3 inh, Rin1 Abl inh)
Cc1ccc(NC2CCCN(C(=O)CN3C(=O)c4ccccc4C3=O)C2)cc1C (stereo not drawn)	Rin1 Abl inh 9.8 | Rin1 Abl conf inactive | GFP quencher inactive
Fc1cccc(Cl)c1CNCCCSc1ncccn1	Rin1 Abl inh 6.9 | Rin1 Abl conf inactive | GFP quencher inactive
